In assay [1] the target is T1, Aurora kinase A (Homo sapiens) (UniProt O14965).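 Note: values are mean percent inhibition.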
T1 sequence (whole entry): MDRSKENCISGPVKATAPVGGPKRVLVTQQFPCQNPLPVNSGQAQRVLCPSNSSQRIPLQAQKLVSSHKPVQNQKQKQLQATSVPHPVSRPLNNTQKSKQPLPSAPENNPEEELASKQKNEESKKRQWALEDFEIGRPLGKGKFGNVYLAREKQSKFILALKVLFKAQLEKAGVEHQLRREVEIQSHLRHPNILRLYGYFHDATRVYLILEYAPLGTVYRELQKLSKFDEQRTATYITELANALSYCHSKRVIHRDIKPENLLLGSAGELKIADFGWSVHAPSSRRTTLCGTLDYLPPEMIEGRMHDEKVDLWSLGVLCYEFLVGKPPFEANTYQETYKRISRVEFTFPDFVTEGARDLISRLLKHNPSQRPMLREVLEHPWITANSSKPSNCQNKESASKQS
The following applies: at 1 µM.

Assay [2] deals with Aurora kinase B (Homo sapiens) (UniProt Q96GD4). To be noted: at 0.1 µM.
Sequence of Aurora kinase B (Homo sapiens) (Q96GD4 whole entry): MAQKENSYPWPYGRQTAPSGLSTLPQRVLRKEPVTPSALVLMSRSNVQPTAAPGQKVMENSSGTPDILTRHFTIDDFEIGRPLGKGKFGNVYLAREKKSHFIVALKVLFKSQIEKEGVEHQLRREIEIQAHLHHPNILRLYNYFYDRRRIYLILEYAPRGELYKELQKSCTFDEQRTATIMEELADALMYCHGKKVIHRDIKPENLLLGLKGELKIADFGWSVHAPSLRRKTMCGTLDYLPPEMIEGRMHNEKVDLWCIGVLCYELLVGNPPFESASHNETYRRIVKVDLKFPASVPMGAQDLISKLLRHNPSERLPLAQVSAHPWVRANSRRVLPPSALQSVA
Assay [3] has the same target. To be noted: at 1 µM.
Assay [4] has as its target T2, Aurora kinase C (Homo sapiens) (UniProt Q9UQB9).
T2 sequence (whole entry): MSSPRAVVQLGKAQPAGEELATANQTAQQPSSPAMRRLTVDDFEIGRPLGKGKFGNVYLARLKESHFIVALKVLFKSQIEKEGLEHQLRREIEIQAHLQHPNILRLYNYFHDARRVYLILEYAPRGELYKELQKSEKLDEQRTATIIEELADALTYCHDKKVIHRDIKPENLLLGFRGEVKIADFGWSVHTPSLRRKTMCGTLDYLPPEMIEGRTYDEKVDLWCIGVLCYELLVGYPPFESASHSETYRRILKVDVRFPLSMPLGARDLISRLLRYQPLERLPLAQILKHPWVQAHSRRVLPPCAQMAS
The following applies: at 0.1 µM.

Assay [5] deals with T2, Aurora kinase C (Homo sapiens). To be noted: at 1 µM.
The target of assay [6] is Serine/threonine-protein kinase 10 (Homo sapiens) (UniProt O94804). The following applies: at 0.1 µM.
Sequence of Serine/threonine-protein kinase 10 (Homo sapiens) (O94804 whole entry, looked up): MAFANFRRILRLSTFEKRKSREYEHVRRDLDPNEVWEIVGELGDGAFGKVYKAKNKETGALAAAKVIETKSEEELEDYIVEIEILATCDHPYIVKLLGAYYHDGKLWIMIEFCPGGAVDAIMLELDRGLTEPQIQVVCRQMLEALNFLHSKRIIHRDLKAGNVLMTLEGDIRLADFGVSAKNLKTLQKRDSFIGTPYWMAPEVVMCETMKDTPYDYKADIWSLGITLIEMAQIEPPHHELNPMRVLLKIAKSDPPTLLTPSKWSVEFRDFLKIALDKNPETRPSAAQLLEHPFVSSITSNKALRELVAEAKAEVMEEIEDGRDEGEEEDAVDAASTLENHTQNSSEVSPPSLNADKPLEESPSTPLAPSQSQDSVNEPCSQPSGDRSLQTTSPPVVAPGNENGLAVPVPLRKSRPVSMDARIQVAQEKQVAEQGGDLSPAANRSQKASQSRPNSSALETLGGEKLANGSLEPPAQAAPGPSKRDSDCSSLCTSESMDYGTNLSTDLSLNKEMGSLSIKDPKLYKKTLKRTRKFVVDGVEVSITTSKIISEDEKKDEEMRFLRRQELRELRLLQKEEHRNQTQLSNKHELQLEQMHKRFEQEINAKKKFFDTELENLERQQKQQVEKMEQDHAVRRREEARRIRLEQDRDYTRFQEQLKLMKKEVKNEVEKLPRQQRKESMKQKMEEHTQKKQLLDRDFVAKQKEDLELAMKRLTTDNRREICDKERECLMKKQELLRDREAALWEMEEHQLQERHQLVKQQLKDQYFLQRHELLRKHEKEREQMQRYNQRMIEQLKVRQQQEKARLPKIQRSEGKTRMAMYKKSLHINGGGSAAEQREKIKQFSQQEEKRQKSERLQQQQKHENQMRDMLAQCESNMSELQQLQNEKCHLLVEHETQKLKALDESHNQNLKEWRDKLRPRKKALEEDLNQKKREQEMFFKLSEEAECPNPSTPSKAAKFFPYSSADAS
For assay [7] the target is unchanged. To be noted: at 1 µM.
In assay [8] the target is T3, Mitogen-activated protein kinase kinase kinase kinase 2 (Homo sapiens) (UniProt Q12851).
T3 sequence (whole entry): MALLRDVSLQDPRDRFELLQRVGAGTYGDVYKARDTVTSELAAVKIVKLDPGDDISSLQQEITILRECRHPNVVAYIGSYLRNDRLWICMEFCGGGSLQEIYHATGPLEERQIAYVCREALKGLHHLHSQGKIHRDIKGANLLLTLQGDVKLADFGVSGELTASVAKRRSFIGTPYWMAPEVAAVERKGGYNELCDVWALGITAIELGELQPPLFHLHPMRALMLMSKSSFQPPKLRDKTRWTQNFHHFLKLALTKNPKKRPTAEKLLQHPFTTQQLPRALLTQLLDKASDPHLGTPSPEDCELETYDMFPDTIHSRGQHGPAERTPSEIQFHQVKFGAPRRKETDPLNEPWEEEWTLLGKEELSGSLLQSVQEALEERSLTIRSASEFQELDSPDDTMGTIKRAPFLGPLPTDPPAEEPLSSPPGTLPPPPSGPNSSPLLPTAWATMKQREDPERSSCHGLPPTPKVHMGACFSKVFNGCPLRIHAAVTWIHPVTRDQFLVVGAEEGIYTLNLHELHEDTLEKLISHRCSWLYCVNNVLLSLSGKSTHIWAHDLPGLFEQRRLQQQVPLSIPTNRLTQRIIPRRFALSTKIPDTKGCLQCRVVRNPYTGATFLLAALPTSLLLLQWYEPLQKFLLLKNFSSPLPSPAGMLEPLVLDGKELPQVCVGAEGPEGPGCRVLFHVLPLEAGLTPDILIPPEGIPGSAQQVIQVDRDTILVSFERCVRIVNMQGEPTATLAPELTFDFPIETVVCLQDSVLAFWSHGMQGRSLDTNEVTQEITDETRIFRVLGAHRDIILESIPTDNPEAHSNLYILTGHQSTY
The following applies: at 0.1 µM.

Assay [9] has as its target T3, Mitogen-activated protein kinase kinase kinase kinase 2 (Homo sapiens). To be noted: at 1 µM.
For assay [10], the target named is Mitogen-activated protein kinase kinase kinase kinase 4 (Homo sapiens) (UniProt O95819). The following applies: at 0.1 µM.
Sequence of Mitogen-activated protein kinase kinase kinase kinase 4 (Homo sapiens) (O95819 2-1239 limits assumed): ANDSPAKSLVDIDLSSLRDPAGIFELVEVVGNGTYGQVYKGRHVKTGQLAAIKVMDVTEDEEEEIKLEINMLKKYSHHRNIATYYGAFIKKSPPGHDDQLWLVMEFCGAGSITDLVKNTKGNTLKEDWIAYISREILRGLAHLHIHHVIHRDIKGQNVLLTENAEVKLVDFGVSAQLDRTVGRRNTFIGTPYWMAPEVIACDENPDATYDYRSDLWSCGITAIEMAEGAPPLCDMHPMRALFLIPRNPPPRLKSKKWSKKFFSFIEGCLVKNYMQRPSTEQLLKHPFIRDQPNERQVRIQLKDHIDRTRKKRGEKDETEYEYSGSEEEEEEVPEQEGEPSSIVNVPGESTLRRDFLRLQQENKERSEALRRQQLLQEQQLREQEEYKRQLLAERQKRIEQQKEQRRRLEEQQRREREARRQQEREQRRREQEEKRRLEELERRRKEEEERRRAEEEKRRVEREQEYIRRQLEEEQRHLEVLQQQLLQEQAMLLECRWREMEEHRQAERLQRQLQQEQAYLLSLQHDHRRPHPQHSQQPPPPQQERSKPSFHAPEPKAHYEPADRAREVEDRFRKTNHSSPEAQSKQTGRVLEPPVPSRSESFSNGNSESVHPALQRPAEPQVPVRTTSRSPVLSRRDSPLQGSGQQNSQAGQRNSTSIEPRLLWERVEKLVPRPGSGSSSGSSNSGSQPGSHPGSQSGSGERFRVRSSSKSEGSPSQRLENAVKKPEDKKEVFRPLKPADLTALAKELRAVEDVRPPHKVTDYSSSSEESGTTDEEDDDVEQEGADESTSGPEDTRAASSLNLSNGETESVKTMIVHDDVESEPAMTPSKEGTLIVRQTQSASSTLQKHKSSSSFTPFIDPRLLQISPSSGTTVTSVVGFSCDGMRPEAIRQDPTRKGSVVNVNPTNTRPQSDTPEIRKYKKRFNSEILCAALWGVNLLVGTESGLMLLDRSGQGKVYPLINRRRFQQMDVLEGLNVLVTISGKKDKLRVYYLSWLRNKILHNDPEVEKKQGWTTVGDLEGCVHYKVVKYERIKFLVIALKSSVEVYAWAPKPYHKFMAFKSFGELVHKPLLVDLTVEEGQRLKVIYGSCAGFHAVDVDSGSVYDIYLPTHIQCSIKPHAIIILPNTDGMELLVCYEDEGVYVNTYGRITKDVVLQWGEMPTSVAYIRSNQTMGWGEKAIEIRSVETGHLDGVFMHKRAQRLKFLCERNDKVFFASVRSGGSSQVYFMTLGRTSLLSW
Assay [11] shares this target. The following applies: at 1 µM.
In assay [12] the target is Dual specificity mitogen-activated protein kinase kinase 1 (Homo sapiens) (UniProt Q02750). To be noted: at 0.1 µM.
Sequence of Dual specificity mitogen-activated protein kinase kinase 1 (Homo sapiens) (Q02750 whole entry): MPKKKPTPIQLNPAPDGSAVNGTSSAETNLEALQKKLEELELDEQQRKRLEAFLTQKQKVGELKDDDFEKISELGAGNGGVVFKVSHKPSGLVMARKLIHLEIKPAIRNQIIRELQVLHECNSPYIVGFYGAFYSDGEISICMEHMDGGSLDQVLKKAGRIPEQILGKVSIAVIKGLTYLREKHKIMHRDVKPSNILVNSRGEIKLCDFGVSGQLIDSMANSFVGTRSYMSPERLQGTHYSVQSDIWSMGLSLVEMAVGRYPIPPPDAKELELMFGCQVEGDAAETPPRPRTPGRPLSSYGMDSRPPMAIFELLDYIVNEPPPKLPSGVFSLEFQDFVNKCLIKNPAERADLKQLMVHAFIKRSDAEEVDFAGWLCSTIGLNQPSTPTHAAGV
Assay [13] has the same target. The following applies: at 1 µM.
Assay [14] has as its target Misshapen-like kinase 1 (Homo sapiens) (UniProt Q8N4C8). The following applies: at 0.1 µM.
Assay [15] shares this target. To be noted: at 1 µM.
For assay [16], the target named is T4, Serine/threonine-protein kinase 4 (Homo sapiens) (UniProt Q13043).
T4 sequence (whole entry): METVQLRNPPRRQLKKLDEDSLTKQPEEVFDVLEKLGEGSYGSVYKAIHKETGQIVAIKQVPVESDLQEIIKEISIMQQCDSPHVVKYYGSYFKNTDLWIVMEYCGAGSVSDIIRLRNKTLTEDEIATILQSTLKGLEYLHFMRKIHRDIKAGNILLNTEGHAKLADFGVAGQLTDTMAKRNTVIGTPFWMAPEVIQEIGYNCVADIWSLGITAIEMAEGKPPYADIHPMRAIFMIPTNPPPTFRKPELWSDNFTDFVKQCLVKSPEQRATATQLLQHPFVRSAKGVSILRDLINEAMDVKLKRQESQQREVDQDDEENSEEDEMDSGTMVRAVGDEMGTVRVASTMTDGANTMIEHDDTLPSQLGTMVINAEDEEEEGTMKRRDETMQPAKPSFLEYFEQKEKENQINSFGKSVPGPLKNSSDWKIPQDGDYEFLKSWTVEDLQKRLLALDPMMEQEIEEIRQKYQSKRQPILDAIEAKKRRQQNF
The following applies: at 0.1 µM.

In assay [17] the target is T4, Serine/threonine-protein kinase 4 (Homo sapiens). The following applies: at 1 µM.
For assay [18], the target named is T5, Serine/threonine-protein kinase 3 (Homo sapiens) (UniProt Q13188).
T5 sequence (whole entry): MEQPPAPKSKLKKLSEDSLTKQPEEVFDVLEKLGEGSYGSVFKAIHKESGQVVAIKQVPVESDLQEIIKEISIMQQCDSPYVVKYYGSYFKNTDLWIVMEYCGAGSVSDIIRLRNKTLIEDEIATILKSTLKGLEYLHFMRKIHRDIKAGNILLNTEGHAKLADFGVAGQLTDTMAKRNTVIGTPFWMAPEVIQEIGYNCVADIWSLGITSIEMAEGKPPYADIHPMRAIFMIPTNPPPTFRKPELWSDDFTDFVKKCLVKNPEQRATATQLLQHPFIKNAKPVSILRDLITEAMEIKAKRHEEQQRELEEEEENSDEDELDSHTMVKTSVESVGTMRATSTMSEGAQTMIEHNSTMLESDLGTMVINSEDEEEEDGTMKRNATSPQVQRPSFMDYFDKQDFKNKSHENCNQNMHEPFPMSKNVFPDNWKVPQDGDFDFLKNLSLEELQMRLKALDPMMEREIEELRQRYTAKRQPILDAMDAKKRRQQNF
The following applies: at 0.1 µM.

Assay [19] has as its target T5, Serine/threonine-protein kinase 3 (Homo sapiens). The following applies: at 1 µM.
For assay [20], the target named is Serine/threonine-protein kinase 26 (Homo sapiens) (UniProt Q9P289). To be noted: at 0.1 µM.
Sequence of Serine/threonine-protein kinase 26 (Homo sapiens) (Q9P289 2-416 limits assumed): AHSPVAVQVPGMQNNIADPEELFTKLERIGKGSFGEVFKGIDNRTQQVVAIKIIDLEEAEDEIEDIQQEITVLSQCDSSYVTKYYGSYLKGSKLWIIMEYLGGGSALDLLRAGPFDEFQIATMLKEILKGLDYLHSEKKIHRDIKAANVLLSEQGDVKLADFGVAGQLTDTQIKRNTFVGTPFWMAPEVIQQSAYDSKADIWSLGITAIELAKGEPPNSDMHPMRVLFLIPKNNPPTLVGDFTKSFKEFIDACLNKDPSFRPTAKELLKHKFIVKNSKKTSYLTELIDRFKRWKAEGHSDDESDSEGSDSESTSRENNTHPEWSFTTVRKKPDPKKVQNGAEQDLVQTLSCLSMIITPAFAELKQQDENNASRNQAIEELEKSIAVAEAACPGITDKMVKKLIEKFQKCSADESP

Sequence of Misshapen-like kinase 1 (Homo sapiens) (Q8N4C8 whole entry, looked up): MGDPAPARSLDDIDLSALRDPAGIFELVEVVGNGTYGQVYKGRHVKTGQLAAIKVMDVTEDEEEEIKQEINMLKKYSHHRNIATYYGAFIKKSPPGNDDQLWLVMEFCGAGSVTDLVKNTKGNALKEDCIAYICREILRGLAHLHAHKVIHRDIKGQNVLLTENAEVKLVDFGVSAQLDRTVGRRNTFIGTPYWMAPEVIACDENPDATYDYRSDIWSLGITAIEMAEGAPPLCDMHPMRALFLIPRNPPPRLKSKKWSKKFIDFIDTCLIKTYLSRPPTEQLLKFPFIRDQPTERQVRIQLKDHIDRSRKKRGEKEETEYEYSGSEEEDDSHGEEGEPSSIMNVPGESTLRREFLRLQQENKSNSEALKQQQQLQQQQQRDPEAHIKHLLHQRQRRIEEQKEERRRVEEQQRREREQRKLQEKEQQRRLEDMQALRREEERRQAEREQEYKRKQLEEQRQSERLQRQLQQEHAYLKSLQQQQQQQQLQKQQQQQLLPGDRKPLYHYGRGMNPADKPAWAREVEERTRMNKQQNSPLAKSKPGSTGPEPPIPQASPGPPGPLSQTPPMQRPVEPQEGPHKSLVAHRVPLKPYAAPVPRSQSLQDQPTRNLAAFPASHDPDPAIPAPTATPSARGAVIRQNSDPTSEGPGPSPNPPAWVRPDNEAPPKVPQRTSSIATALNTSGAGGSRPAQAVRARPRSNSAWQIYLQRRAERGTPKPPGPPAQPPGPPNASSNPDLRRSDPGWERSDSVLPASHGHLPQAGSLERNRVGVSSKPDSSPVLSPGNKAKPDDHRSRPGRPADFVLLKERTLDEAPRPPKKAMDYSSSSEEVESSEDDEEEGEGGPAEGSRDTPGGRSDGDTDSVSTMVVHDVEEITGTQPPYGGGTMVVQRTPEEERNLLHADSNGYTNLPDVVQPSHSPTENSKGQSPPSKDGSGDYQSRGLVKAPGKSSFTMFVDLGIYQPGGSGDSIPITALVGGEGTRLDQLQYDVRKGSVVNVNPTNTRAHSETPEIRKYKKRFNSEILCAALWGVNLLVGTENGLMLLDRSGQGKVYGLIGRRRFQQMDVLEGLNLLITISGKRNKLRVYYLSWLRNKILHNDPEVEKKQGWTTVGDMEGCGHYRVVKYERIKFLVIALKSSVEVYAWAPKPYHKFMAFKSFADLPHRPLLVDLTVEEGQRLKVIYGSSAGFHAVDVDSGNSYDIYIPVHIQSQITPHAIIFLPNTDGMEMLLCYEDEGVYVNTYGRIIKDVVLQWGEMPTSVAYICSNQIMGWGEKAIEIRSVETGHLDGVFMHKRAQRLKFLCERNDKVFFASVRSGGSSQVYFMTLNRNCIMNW

With `NC(=O)c1sc(-n2cnc3cc(C(F)(F)F)ccc32)cc1OCc1ccccc1Br`, the inhibition (in general, the drop in the measured response relative to a control, in per cent) is 2.05% in [1]; -0.8% in assay [2]; 2.44% in assay [3]; 1.36% in assay [4]; 4.02% in assay [5]; 7.36% in assay [6]. In addition, the inhibition in assay [7] amounted to 34.7%; in assay [8], 1.32%; in [9] it was 5.29%; in assay [10] it was 3.11%; in assay [11], 12.4%; in [12] it was 2.56%. Also, the inhibition stood at 1.52% in [13]; 4.93% in [14]; 11.4% in assay [15]; 1.82% in assay [16]; 2.83% in [17]; 1.31% in assay [18]. Moreover, the values for the inhibition in assay [19] and in assay [20] were 2.28% and 1.54%, respectively.
On to `COc1cccc(COc2cc(-n3cnc4ccccc43)sc2C(N)=O)c1`, for which the inhibition in assay [1] was 2.21%; in assay [2], -1.57%; in assay [3] it was 1.15%; in assay [4], 1.58%; in assay [5], 3.73%; in assay [6], 4.63%. For the same molecule, the inhibition in [7] came to 39.4%; in assay [8] it was 1.4%; in assay [9], 7.04%; in [10], 1.37%; in assay [11], 18.5%; in assay [12], 0.36%. Also, the inhibition is 0.58% in [13]; 3.1% in assay [14]; 16.3% in assay [15]; -1.11% in [16]; 2.62% in [17]; 0.35% in assay [18]. Moreover, the inhibition in assay [19] stood at 1.4%; in [20] it was 1.25%.
In the case of `NS(=O)(=O)c1ccc(-c2ccc3c(NC(=O)C4CC4)n[nH]c3c2)cc1`, the inhibition came out at 15.3% in assay [1]; 3.22% in [2]; 0.63% in assay [3]; 1.15% in [4]; 14.4% in assay [5]; 4.04% in assay [6]. Moreover, the inhibition is 5.59% in assay [7]; -0.26% in [8]; 2.11% in assay [9]; 3.77% in assay [10]; 5.23% in assay [11]; 1.7% in assay [12]. Further, the inhibition in [13] stood at 2%; in assay [14], 3.12%; in assay [15], 4.48%; in assay [16], 3.07%; in assay [17], 5.91%; in [18], 4.35%. Moreover, the inhibition turned out to be 5.17% in assay [19] and 0.02% in assay [20].
On to `CCn1c(-c2nonc2N)nc2c(C#CCN)ncc(OCCCN)c21`, for which the inhibition in assay [1] was 5.16%; in assay [2], 4.99%; in assay [3] it was 6.36%; in [4] it was 3.54%; in assay [5] it was -8.09%; in [6], 4.42%. The inhibition in assay [7] was 11.3%; in assay [8], 3.61%; in [9], 4.55%; in assay [10] it was 1.78%; in assay [11] it was 6.77%; in assay [12], -2.28%. The inhibition in assay [13] was -2.9%; in [14], -0.45%; in [15], 11.5%; in [16], 2%; in assay [17], 5.35%; in [18], 2.31%. Besides, the inhibition in assay [19] was determined as 6.61%; in assay [20], 1.82%.
In the case of `COc1cc(C=NNc2ncnc3c2cnn3Cc2ccccc2)ccc1O`, the inhibition is 25.6% in assay [1]; 2.52% in [2]; 34.4% in assay [3]; 1.25% in assay [4]; 10.6% in assay [5]; -4.65% in assay [6]. In addition, the inhibition was 5.71% in [7]; 0.89% in [8]; 4.63% in assay [9]; -1.52% in assay [10]; 7.51% in [11]; -3.29% in [12]. The inhibition was -4.65% in assay [13]; -2.43% in assay [14]; 5.48% in [15]; -3.73% in [16]; -2.3% in [17]; -4.05% in [18]. Besides, the inhibition was -0.82% in assay [19] and 1.58% in assay [20].
As to `COc1cccc(-n2ncc3c(N/N=C/c4ccncc4)ncnc32)c1`, the inhibition in assay [1] was determined as 73.8%; in assay [2] it was 7.94%; in [3] it was 43.1%; in [4], 7.33%; in assay [5], 61.4%; in [6] it was 5.83%. Also, the inhibition is 33.5% in assay [7]; 2.12% in assay [8]; 7.06% in [9]; 20.1% in assay [10]; 67.7% in assay [11]; 7.89% in assay [12]. In addition, the inhibition in assay [13] was 7.23%; in [14], 16.2%; in [15], 55.4%; in assay [16], 9.07%; in assay [17], 12.8%; in [18] it was 5.41%. Besides, the results for the inhibition in assay [19] and in assay [20] were 10.7% and 0.95%, respectively.
As for `Nc1nonc1-c1nc2cnccc2n1C1CCCCC1`, the inhibition in assay [1] is 5.79%; in [2], 0.62%; in assay [3], 7.52%; in [4], -0.66%; in assay [5], 5.22%; in assay [6], 0.39%. For the same molecule, the inhibition in [7] stood at 18.4%; in assay [8], 3.87%; in assay [9], 20.4%; in [10], 6.25%; in assay [11] it was 46.2%; in assay [12], 0.13%. The inhibition is 7.67% in assay [13]; 2.02% in [14]; 31.4% in assay [15]; 0.54% in assay [16]; 18.5% in [17]; -0.2% in [18]. For the same molecule, the inhibition in assay [19] amounted to 13.8%; in assay [20] it was 0.77%.
